# Laboratory results published in publication PMC13541613, “GHT-SELEX demonstrates unexpectedly high intrinsic sequence specificity and complex DNA binding of many human transcription factors”.
# Biological target: ZNF721 full-length (Homo sapiens, UniProt Q8TF20-2 1-923)
# Experiment: HT-SELEX; 20 mM HEPES pH 7, 140 mM KCl, 5 mM NaCl, 1 mM K2HPO4, 2 mM MgSO4, 100 uM EGTA, ZnSO4, 0.1% Tween20; room temperature, 1 h; high values mean tight binding
# Details: protein: ivt; tags: eGFP (N-terminal); dsDNA, one strand shown
# Method in brief: (§1)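 Tagged transcription factor, expressed in HEK293 lysate or cell-free extract as a full-length protein or DNA-binding-domain fragment, was held on beads. It bound a randomized 40-base DNA library during 1 h at room temperature in low-stringency HEPES/KCl buffer with Tween20. Eluted DNA went through successive PCR cycles and Illumina sequencing of ~3 million 60 bp reads per sample. A higher relative k-mer count in the selected reads denotes tighter binding.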
# Chain of ZNF721 full-length (Q8TF20 other isoform, or with tags, fused parts or gaps): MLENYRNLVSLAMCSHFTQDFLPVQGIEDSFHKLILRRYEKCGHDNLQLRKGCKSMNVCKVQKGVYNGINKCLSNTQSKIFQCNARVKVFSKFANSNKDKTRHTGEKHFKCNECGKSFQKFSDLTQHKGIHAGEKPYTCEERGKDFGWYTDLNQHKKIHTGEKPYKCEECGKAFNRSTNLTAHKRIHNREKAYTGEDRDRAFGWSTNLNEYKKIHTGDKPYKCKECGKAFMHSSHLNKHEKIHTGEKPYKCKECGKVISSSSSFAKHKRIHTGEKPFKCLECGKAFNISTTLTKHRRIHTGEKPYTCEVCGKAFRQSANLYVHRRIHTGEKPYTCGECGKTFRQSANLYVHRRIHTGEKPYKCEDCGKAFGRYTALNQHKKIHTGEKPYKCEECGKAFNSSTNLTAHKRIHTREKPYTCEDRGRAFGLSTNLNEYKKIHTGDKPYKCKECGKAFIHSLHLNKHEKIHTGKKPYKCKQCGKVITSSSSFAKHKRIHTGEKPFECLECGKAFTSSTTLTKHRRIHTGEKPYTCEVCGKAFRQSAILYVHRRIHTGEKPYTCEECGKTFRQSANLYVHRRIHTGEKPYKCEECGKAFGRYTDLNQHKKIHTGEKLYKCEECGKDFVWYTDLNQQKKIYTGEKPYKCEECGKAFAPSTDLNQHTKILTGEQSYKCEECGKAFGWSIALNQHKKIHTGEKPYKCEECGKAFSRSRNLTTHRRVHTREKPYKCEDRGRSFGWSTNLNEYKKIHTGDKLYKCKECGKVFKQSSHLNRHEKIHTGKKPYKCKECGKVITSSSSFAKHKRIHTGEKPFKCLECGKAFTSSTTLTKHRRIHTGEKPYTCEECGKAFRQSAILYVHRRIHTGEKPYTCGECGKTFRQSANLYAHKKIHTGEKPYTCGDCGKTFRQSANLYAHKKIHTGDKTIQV
row,Sequence,binding signal [relative 10-mer count]
1,CCAACCCCAC,0.128
2,CTCCCCCACC,0.191
3,CGTCCCCCCC,0.126
4,ACCCCCCCAC,0.169
5,CCACAAAAAA,0.125
6,ACCCCCCCCA,0.154
7,CCCTCCCCCA,0.192
8,CCCCCCAACC,0.194
9,CCCCCAACCC,0.233
10,AACAAGCAGT,0.128
11,GAAAAAAAGC,0.29
12,GAAAAAAAAA,0.142
13,AAACAGCGTA,0.378
14,AAAAAAGCTA,0.489
15,CCCACCCACG,0.141
16,CACAAAAAAA,0.181
17,AACCACCCCC,0.106
18,GGGGGTGGGA,0.205
19,GGGCGGGGGA,0.122
20,CCCACCCAGC,0.106

row,Sequence,binding signal [relative 10-mer count]
1,CCCACCCAAC,0.172
2,ACGAAAAAAG,0.126
3,CCCTCCCCCG,0.145
4,CCCCCTCCCG,0.114
5,CGCCCCCGCC,0.132
6,CCACCCCCCC,0.32
7,AACAGGGTAT,0.138
8,CCAGCCCACC,0.12
9,CCTACCCCCC,0.127
10,CCACCGACCC,0.107
11,GCACCCCACC,0.104
12,CAACAAAACA,0.111
13,CACCCCCCCG,0.131
14,CCACCCGCCA,0.108
15,AAAAGCAGCA,0.304
16,AAACAAGCAG,0.212
17,CAAAAAAAGC,0.202
18,ACCCCCGCCC,0.173
19,AGAAAAAACA,0.12
20,CCGCCCCACC,0.257

# Biological target: ZNF721 DBD1 (Homo sapiens, UniProt Q8TF20-2 29-461)
# Experiment: as above
# Details: protein: ivt; tags: eGFP (N-terminal); dsDNA, one strand shown
# Method in brief: as §1
# Chain of ZNF721 DBD1 (Q8TF20 17-449): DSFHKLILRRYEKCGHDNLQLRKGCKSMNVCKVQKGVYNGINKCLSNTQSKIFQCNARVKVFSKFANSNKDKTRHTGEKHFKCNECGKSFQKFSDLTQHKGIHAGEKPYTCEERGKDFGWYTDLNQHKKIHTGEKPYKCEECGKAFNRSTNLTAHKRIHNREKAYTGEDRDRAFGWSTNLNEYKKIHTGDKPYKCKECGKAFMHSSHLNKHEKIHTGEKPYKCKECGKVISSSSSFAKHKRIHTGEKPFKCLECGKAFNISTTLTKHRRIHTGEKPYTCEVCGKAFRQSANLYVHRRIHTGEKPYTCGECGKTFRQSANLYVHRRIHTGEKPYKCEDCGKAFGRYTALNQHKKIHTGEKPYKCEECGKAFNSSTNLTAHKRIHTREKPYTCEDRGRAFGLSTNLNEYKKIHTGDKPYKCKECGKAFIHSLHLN
row,Sequence,binding signal [relative 10-mer count]
1,CCAACCCCAC,0.00482
2,CTCCCCCACC,0.0104
3,CGTCCCCCCC,0.00619
4,ACCCCCCCAC,0.00697
5,CCACAAAAAA,0.00615
6,ACCCCCCCCA,0.005
7,CCCTCCCCCA,0.00881
8,CCCCCCAACC,0.00651
9,CCCCCAACCC,0.00775
10,AACAAGCAGT,0.017
11,GAAAAAAAGC,0.0712
12,GAAAAAAAAA,0.0136
13,AAACAGCGTA,0.00115
14,AAAAAAGCTA,0.222
15,CCCACCCACG,0.00472
16,CACAAAAAAA,0.0107
17,AACCACCCCC,0.00303
18,GGGGGTGGGA,0.0115
19,GGGCGGGGGA,0.00482
20,CCCACCCAGC,0.00307

row,Sequence,binding signal [relative 10-mer count]
1,CCCACCCAAC,0.00679
2,ACGAAAAAAG,0.0251
3,CCCTCCCCCG,0.00555
4,CCCCCTCCCG,0.00573
5,CGCCCCCGCC,0.00523
6,CCACCCCCCC,0.0122
7,AACAGGGTAT,0.00119
8,CCAGCCCACC,0.00353
9,CCTACCCCCC,0.00555
10,CCACCGACCC,0.00482
11,GCACCCCACC,0.00284
12,CAACAAAACA,0.00174
13,CACCCCCCCG,0.00252
14,CCACCCGCCA,0.00445
15,AAAAGCAGCA,0.00578
16,AAACAAGCAG,0.00908
17,CAAAAAAAGC,0.0258
18,ACCCCCGCCC,0.00619
19,AGAAAAAACA,0.00211
20,CCGCCCCACC,0.00894
